In PubChem BioAssay (NCATS):
Results filed as inconclusive are left out. Activity calls are given as the source filed them. The call rests on the fitted dose curve; in most records, active means well fitted inhibition curve with a large enough effect; inconclusive means small, poorly fitted or top-dose-only effect; inactive means flat fitted curve, though single readings scatter.

Columns and labels:
CRL-7250 = normal cell line; test: Cytotoxic Profiling of Annotated Libraries Using Quantitative High-Throughput Screening (AID 1296008); settings: Five cell lines viability, CellTiter-Glo ATP luminescence, 48-72 h; max response: stronger effect = lower value; on max response: on the % scale 0 is the no-effect control and ±100 the full control effect
Outline: (§1)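 Compounds were pin-transferred onto cells and incubated 48 or 72 hr at 37 degree Celsius, 95% humidity. CellTiter-Glo was added, plates sat 10 min at room temperature, then ATP-coupled luminescence was imaged as the viability read-out.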

HaCat [1] = test: as above; settings: Five cell lines viability, CellTiter-Glo ATP luminescence, 48-72 h; max response: stronger effect = lower value
Outline: as §1

KB-3-1 = test: as above; settings: Five cell lines viability, CellTiter-Glo ATP luminescence, 48-72 h; max response: stronger effect = lower value
Outline: as §1

NIH3T3 = test: as above; settings: Five cell lines viability, CellTiter-Glo ATP luminescence, 48-72 h; max response: stronger effect = lower value
Outline: as §1

HACAT [2] = test: qHTS assay to identify novel small-molecules to repurpose for Merkel cell carcinoma treatment (AID 1296009); settings: MCC and control cell lines, CellTiter-Glo viability, 72 h; at 44.8 µM (top of the series) unless noted
Outline: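 Luminescence from CellTiter-Glo, read 10 min after addition at room temperature, reported viability following a 72 hr, 37 degree celsius treatment with NPC or MIPE compounds in titration; values normalized to plate controls.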

Measured: max response
Further: nearly all actives have a fitted effect of over 60% in size.

CC(=O)OCC(=O)[C@@]12O[C@@H]1C[C@H]1[C@@H]3CC=C4C[C@@H](O)CC[C@]4(C)[C@H]3CC[C@@]12C
inactive: CRL-7250 1.57% | HaCat [1] | KB-3-1 | NIH3T3 | HACAT [2]

CNCCN1CCC(c2cc(CN(C)C(=O)c3cccc(Oc4ccccc4)c3)ccn2)CC1
inactive: CRL-7250 1.09% | HaCat [1] | KB-3-1 8.17% | NIH3T3 1.12% | HACAT [2] inactive [at 17.4 µM]

CC(C)CCCCC(=O)N[C@@H](CO)C(=O)N[C@@H](CC(C)C)C(=O)[C@@]1(CO)CO1
inactive: CRL-7250 -2.59% | HaCat [1] | KB-3-1 -12% | NIH3T3 -2.24% | HACAT [2]

CN(C)CCOc1cc(NS(=O)(=O)c2c(Cl)cc(C(F)(F)F)cc2Cl)ccc1Cl
inactive: CRL-7250 2.92% | HaCat [1] | KB-3-1 -11% | NIH3T3 | HACAT [2]

COC(=O)c1ccc2c(c1)[nH]c1ncnc(NCCCN3CCCCC3)c12
inactive: CRL-7250 -8.38% | HaCat [1] | KB-3-1 -20.2% | NIH3T3 | HACAT [2]

CCC(CC)Nc1nc(C)c(-c2ccc(OC(F)(F)F)cc2OC)nc1OC
inactive: CRL-7250 -15% | HaCat [1] | KB-3-1 0.138% | NIH3T3 0.268% | HACAT [2]

COc1cccc(N2CCN(C3=Nc4c(F)cccc4[C@H](CC(=O)O)N3c3cc(C(F)(F)F)ccc3OC)CC2)c1
inactive: CRL-7250 3.02% | HaCat [1] | KB-3-1 -13.7% | NIH3T3 3.41% | HACAT [2]

COC(=O)/C=C/C=C/C(=O)OC1C=C2COC(=O)C2(O)C2(C)CCCC(C)(C)C12 (stereo not given)
inactive: CRL-7250 | HaCat [1] | KB-3-1 4.64% | NIH3T3 -4.83% | HACAT [2] inactive [at 17.4 µM]

CC(=O)NC[C@H]1CN(c2ccc(N3CCSCC3)c(F)c2)C(=O)O1
inactive: CRL-7250 3.86% | HaCat [1] | KB-3-1 -11.9% | NIH3T3 | HACAT [2]

COc1ccc(-c2cnc3c(-c4cccc5ncccc45)cnn3c2)cc1
inactive: CRL-7250 | HaCat [1] | KB-3-1 -5.9% | NIH3T3 -19.7% | HACAT [2]

Cc1ccc(OC[C@H](O)[C@H](C)NC(C)C)c2c1CCC2
inactive: CRL-7250 -3.77% | HaCat [1] | KB-3-1 5.3% | NIH3T3 0.0465% | HACAT [2]

O=C([C@@H](Cc1cccc(C(F)(F)F)c1)NS(=O)(=O)c1cc(F)c2c(c1)CCNC2)N1CCCC1
inactive: all assays above

C1=Cc2ccccc2C(=C2CCN(CCCCc3nn[nH]n3)CC2)c2ccccc21
inactive: CRL-7250 | HaCat [1] | KB-3-1 -8.87% | NIH3T3 | HACAT [2]

COC1=CC(=O)O/C1=C(/OC)[C@@H]1O[C@H]1c1ccccc1
inactive: CRL-7250 -14.3% | HaCat [1] | KB-3-1 -13.4% | NIH3T3 -27.3% | HACAT [2]

CC/C=C\CC1C(=O)C=CC1(CCCCC1CCC(=O)O1)OC(C)=O (stereo not given)
inactive: CRL-7250 | HaCat [1] | KB-3-1 4.62% | NIH3T3 4.76% | HACAT [2]

CC(C)Nc1nc(Nc2ccccc2)nc(-c2ccccc2)n1
inactive: CRL-7250 -10.5% | HaCat [1] | KB-3-1 -2.52% | NIH3T3 -18.6% | HACAT [2]

COc1ccc(CCO[C@@H]2O[C@H](CO[C@H]3OC[C@](O)(CO)[C@H]3O)[C@@H](OC(=O)/C=C/c3ccc(O)c(O)c3)[C@H](O[C@@H]3O[C@@H](C)[C@H](O)[C@@H](O)[C@H]3O)[C@H]2O)cc1OC
inactive: CRL-7250 -14.2% | HaCat [1] | KB-3-1 2.16% | NIH3T3 -1.58% | HACAT [2] inactive [at 17.4 µM]

CCCN(CCc1ccsc1)C1CCc2c(O)cccc2C1 (stereo not given)
inactive: CRL-7250 4.38% | HaCat [1] | KB-3-1 0.967% | NIH3T3 | HACAT [2]

NC(=O)c1cccc2[nH]c(-c3ccc(C4CCCN4)cc3F)nc12 (stereo not given)
inactive: all assays above

CC(C)c1c(O)ccc2c1CC[C@H]1C(C)(C)CCC[C@]21C
inactive: CRL-7250 | HaCat [1] | KB-3-1 7.3% | NIH3T3 | HACAT [2]

CN1CC[C@@H](c2c(O)cc(O)c3c(=O)cc(-c4ccc(C(F)(F)F)cc4Cl)oc23)[C@@H]1CO
inactive: CRL-7250 | HaCat [1] | KB-3-1 5.55% | NIH3T3 -4.65% | HACAT [2]

C/C=C(\C)C(=O)OC1C=C(C)CC(OC(=O)c2ccc(O)cc2)C2C1(C)CCC2(O)C(C)C (stereo not given)
inactive: CRL-7250 1.09% | HaCat [1] | KB-3-1 5.76% | NIH3T3 | HACAT [2] inactive [at 17.4 µM]

CC(C)(O)c1ccc2c(c1)ncn2-c1cccc(-c2ccccc2C#N)c1
inactive: CRL-7250 | HaCat [1] | KB-3-1 -0.453% | NIH3T3 | HACAT [2]

CC(=O)O[C@@H]1CC[C@@]2(C)[C@H](CC[C@@H]3[C@@H]2C[C@H](OC(C)=O)[C@]2(C)[C@@H](C(C)=O)CC[C@@H]32)C1
inactive: CRL-7250 -9.5% | HaCat [1] | KB-3-1 -28.9% | NIH3T3 -22.7% | HACAT [2]

CC(=O)O[C@H]1[C@@]2(O)C[C@H](C)[C@H](OC(=O)c3ccccc3)[C@@H]2[C@@H](OC(=O)CO)[C@]2(OC(C)=O)C[C@H]3C(=O)C(C)(C)C[C@@H]3[C@@]1(C)[C@H]2OC(C)=O
inactive: CRL-7250 -5.8% | HaCat [1] | KB-3-1 -0.153% | NIH3T3 1.84% | HACAT [2] inactive [at 17.4 µM]

COC(=O)C(Cc1ccc(OCCn2c(=O)sc3cc(C(=O)c4ccccc4)ccc32)cc1)C(=O)OC
inactive: CRL-7250 -17% | HaCat [1] | KB-3-1 0.264% | NIH3T3 2.75% | HACAT [2]

CC(=O)c1ccc2c(c1)[C@H](NC(=O)c1ccc(F)c(Cl)c1)[C@H](O)C(C)(C)O2
inactive: CRL-7250 -9.32% | HaCat [1] | KB-3-1 2.28% | NIH3T3 | HACAT [2]

CC(=O)c1c(C)cc2cccc(O)c2c1O[C@@H]1O[C@H](CO)[C@@H](O)[C@H](O)[C@H]1O
inactive: CRL-7250 -1.95% | HaCat [1] | KB-3-1 | NIH3T3 -3.48% | HACAT [2]
